In the supplement of paper PMC3334620:
Over roughly 33,000 sequences, “E-score (-0.5 to 0.5)” has its median near -0.054; the highest 2% begin near 0.35. For the sample, the highest values were picked, then their nearest neighbours and some sequences at random.

Target: T1, Stb5 (UniProt P38699)
T1 sequence: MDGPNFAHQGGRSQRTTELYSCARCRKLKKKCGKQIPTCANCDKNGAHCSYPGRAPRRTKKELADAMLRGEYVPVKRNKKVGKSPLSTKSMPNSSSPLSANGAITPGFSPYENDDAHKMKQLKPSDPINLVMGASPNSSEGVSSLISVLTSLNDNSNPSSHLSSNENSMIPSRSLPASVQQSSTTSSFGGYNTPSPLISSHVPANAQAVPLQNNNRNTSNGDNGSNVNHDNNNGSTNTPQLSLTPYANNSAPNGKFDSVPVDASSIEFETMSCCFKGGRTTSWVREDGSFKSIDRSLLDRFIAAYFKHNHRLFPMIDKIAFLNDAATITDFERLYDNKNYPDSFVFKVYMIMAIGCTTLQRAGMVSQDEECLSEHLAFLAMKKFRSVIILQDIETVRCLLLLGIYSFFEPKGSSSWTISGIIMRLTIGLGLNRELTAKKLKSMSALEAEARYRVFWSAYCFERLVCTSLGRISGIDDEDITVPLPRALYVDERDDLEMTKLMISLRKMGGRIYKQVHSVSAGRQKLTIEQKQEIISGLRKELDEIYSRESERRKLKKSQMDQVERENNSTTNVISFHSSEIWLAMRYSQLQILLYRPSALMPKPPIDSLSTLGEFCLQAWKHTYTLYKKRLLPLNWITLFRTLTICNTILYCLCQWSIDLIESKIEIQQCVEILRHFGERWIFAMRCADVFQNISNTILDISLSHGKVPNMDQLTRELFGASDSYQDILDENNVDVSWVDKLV
Experiment: PBM E-score (8-mer binding enrichment) (E-score (-0.5 to 0.5)); higher = stronger / more preferred TF binding
Settings: protein concentration: 200 nM; construct: GST-full length
How it was run: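 Yeast transcription factors, full-length or as DNA-binding domains, were expressed with a GST tag using PURExpress in vitro transcription/translation. At about 100-200 nM they were applied to universal all-10-mer Agilent arrays, double-stranded by primer extension on fresh or once-stripped slides. Fluorescent anti-GST detected bound protein, and masliner normalised the scans. E-scores for ungapped eight-base words, pooled with reverse complements, came from the Universal PBM Analysis Suite.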

Sequence	PBM E-score
ACCCTCCG	0.134
CCCTCACC	-0.225
AGGCGACG	-0.112
CGTCGGTA	0.357
AGCGAGTC	-0.132
CCTCTAAA	-0.196
GGGCTAAC	-0.0393
AGCGGGCC	0.23
ACGCTACG	-0.187
GGGCGATA	0.11
AGGAGGTA	-0.0118
AACGGACG	0.224
AACGGAGT	0.378
ACTCGGTA	-0.00538
CGGAATTC	0.0284
CGTTCCGC	0.226
AGTTGTAC	0.0567
GATGGGTA	-0.205
AGACCTTC	-0.109
GTGTCGGA	0.357
CCCCGCTC	0.371
CTGCTAAA	0.00756

Sequence	PBM E-score
GCCCTTAC	-0.0337
ACCGACGT	0.355
AAGGCCTT	-0.163
CCGACAAG	0.266
CTCAATCA	-0.00421
CTCCGACC	0.375
ACAAAGCA	-0.0624
ACGGGGTC	0.362
CATGTGCC	-0.177
AGTATTAC	0.0335
GGGCCGAA	0.175
AAGCCCAT	-0.0309
AAGTCCCT	-0.209
GCGGCACC	0.353
AGCAACCA	-0.068
AAGCCCGT	0.417
AGCCCGCT	0.317
TAGGCCGA	0.125
AGTCGGGC	0.312
CGAGGTGC	-0.146
CTAAGACC	0.22
CAACGAAC	0.079

Sequence	PBM E-score
GGGCTTTA	0.326
AATCTCCG	0.423
CGTCATGA	-0.0111
AACGGGGG	0.296
CCCCGCAC	0.236
GGGACTCA	-0.0395
CACCGGAC	0.413
CCCTCTCA	-0.284
CCTCTCCG	-0.171
ATATCTCC	0.397
GTTCCCGA	0.235
TACCGACA	0.356
AATGCCCC	0.128
GGACTTAA	0.373
CCTAACCC	0.0781
AAACAGAC	-0.131
AGAGACGG	0.0766
ATAGCCGG	0.373
TGCGGACA	0.286
CTCGCCGA	-0.0352
AGACACCG	0.436
AAGACCTT	-0.073

Sequence	PBM E-score
CGGACATC	0.256
CAAGAGGG	-0.306
CGACTCCA	-0.0871
ACAGCACT	-0.196
TACCCCAA	-0.157
CGTCGGTC	0.325
AGGTAGTA	0.0131
CCGCCAGC	0.356
CTATCCCC	0.276
ACCGCTCG	0.357
TACCGCAA	0.225
ACGGTCAT	0.368
ACCACCAG	-0.148
AGGGGTTC	-0.15
AGACCGAT	0.272
AGTCGGGG	0.363
ACCACAGA	-0.0655
ATCCCCGG	0.379
GAGCCCGA	0.264
CGGCTTTA	0.439
